# Rv3671c inh: inhibits the M. tuberculosis serine protease Rv3671c | inhibition, % at 5.96 µM | 320,000 compounds, 0.048% hits; in the data active = inhibition above about 38%;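 also: extracellular domain of Rv3671c used as enzyme; 0% = enzyme with DMSO and 100% = no enzyme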
# Mtb betalactam: beta-lactam sensitization of Mtb H37Rv; M. tuberculosis H37Rv growth with meropenem, percent inhibition; inhibition, % at 25 µM; AID 434955; 330,000 compounds, 0.27% hits; call rule not given here;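 also: growth measured after seven days incubation then overnight dye step; 0% = bacteria only wells and 100% = bacteria with antibiotic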
# Mtb FBA inh: inhibitors of M. tuberculosis fructose-bisphosphate aldolase | P9WQA3 | purified M. tuberculosis FBA, fluorescence read-out | inhibition, % at 1 µM | 360,000 compounds, 2.3% hits;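 also: 0% = vehicle and 100% = reference inhibitor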
# Target sequence (P9WQA3 whole entry, looked up): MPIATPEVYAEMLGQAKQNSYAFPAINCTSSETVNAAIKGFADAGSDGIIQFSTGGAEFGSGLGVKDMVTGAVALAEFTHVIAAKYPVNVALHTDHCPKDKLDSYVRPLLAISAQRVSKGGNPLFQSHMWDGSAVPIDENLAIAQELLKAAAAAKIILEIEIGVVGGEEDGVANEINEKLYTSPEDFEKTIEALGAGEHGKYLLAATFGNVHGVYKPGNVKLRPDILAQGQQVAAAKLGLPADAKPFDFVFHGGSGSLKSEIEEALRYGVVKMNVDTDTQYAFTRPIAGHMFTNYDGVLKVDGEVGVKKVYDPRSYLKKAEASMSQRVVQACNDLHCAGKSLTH
# Mtb UGM inh: Mtb UDP-galactopyranose mutase inhibition; P9WIQ1; purified UGM, fluorescence polarization probe displacement; 320,000 compounds, 0.06% hits; inhibition, % at 10 µM; AID 504406; in the data active = inhibition above about 10%, passing the limit was not always enough
# FadD28 binding: M. tuberculosis FadD28 bisubstrate binding inhibition | FadD28 bisubstrate probe binding, fluorescence polarization | inhibition, % at 12.5 µM | AID 588549 | 360,000 compounds, 0.22% hits; in the data active = inhibition above about 8.5%, passing the limit was not always enough
# GDH-TPI counter-1: counter-screen for M. tuberculosis FBA inhibitors: GDH-TPI coupled enzymes; GDH-TPI coupled enzyme counterscreen, NADH absorbance; inhibition, % at 4.8 µM; 360,000 compounds, 1.2% hits; AID 588335; in the data active = inhibition above about 30%;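 also: 0% = DMSO wells and 100% = wells lacking the enzyme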
# Mtb FBA inh conf: Mtb FBA inhibition, confirmed. inhibition, % at 1 µM. shares compounds with Mtb FBA inh. purified M. tuberculosis FBA, fluorescence read-out. 5,600 compounds, 78% hits;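 also: 0% = vehicle wells and 100% = reference inhibitor wells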
# GDH-TPI counter-2: GDH-TPI inhibition counter-screen for FBA inhibitors | inhibition, % at 1 µM | shares compounds with Mtb FBA inh | 5,600 compounds, 81% hits | GDH-TPI coupled enzyme counterscreen, fluorescence; in the data active = inhibition above about 10%
# GDH-TPI dose: GDH-TPI dose response counter-screen for Mtb FBA; shares compounds with Mtb FBA inh; GDH-TPI coupled enzyme assay, fluorescence, artifact counterscreen; IC50, µM; 170 compounds, 79% hits; AID 652145; call rule not given here
# * marks the source's active call; other numbers are inactive results; ? = inconclusive; . = no result shown; + = active, no number. An excerpt weighted towards active compounds, which were near 3.7% of everything screened. Rule as the data show it, unless noted: active = inhibition above about 27%; inactive = the rest.
SMILES,Rv3671c inh,Mtb betalactam,Mtb FBA inh,Mtb UGM inh,FadD28 binding,GDH-TPI counter-1,Mtb FBA inh conf,GDH-TPI counter-2,others
CCN1CCN(S(=O)(=O)c2ccc3c4c(cccc24)C(=O)N3CC)CC1,-4.2,3.9,29.2*,2.3,0.8,1.3,158.0*,149.4*,
COc1ccc(C(=O)NN/C(=N/S(=O)(=O)c2ccc(C)cc2)c2ccccc2)cc1,4.2,5.5,58.6*,-2.6,-0.5,6.5,+,+,
O=C(OCc1ccccc1)N1CCCC2CC1c1ccccc12 (stereo unspecified),.,.,0.1,.,-2.5,-7.2,.,.,
CC1(C(=O)N2CCN(Cc3ccccc3Cl)CC2)CC1(Cl)Cl (stereo unspecified),-6.3,-3.5,0.2,1.3,-1.9,-8.6,.,.,
COc1ccc(CNC(=O)C2(C)Cc3c(-c4ccc5c(c4)OCO5)ccnc3O2)cc1OC (stereo unspecified),.,.,33.1*,.,-3.7,3.5,113.8*,83.6*,
Cc1ccc2cc3cc(C(=O)NCCCN4CCc5ccccc5C4)oc3nc2c1,-14.0,-1.2,69.8*,-0.9,-9.2,34.7*,183.7*,133.8*,
CN(CC(=O)NCc1ccccc1)CC(=O)Nc1ccc(Cl)c(C(F)(F)F)c1,2.7,-5.8,34.3*,0.1,-5.4,6.6,92.5*,73.2*,
c1ccc(-c2cc3ccccc3[nH]2)cc1,8.7,99.7,60.1*,-2.8,0.4,5.3,114.0*,93.4*,
CS(=O)(=O)NN1C(=O)c2ccccc2NC1c1ccccc1 (stereo unspecified),-5.0,-1.0,34.0*,1.9,-1.3,4.5,12.9,-4.1,GDH-TPI dose=5.37*
CC(NC(=O)CN1C(=O)NC2(CCCCCC2)C1=O)c1ccccc1Cl (stereo unspecified),-5.9,-1.7,0.1,0.5,-0.1,-1.6,.,.,
O=C(O)CCNc1ccc(NCCC(=O)O)c2c1C(=O)c1ccccc1C2=O,17.8,-3.2,90.1*,3.6,10.2*,23.5,4.2,2.7,
Cc1ccc(C2CC(c3ccccc3C)n3nc(N)nc3N2)cc1 (stereo unspecified),7.7,2.5,3.3,-1.3,-1.7,-8.9,.,.,
O=C(O)c1cc(Cl)ccc1-c1ccc(/C=C/c2cc(C(F)(F)F)[nH]c(=O)n2)o1,-5.2,-5.7,6.8,0.6,?,16.4,.,.,
CSc1ccc(/C=C/C(=O)OCC(=O)NC2CCS(=O)(=O)C2)cc1 (stereo unspecified),-7.8,-3.3,63.9*,-1.5,-0.2,34.8*,36.6*,24.4*,
CCCOc1ccccc1-c1nc2c([nH]1)c(=O)[nH]c(=O)n2C,-1.7,14.6,58.8*,-1.7,-2.4,28.2,66.1*,44.1*,
O=C(/C=C/c1ccccc1)Nc1cccc(C(=O)NCCCCc2ccccc2)c1,.,.,-4.1,.,-3.5,-1.0,.,.,
O=[N+]([O-])c1ccc(-c2ccc(C=Nc3cccc4ccccc34)o2)cc1,-100.3,-7.4,70.9*,3.7,-2.3,33.3*,11.6,-3.9,GDH-TPI dose=>10
CN1C(=O)c2ccccc2N(C)C1c1ccc2c(c1)OCO2 (stereo unspecified),-9.7,-1.1,101.1*,0.8,-4.3,-4.8,62.9*,39.3*,
CC1(OC(=O)c2ccco2)C(=O)C=C2C=C(C3CC3)OC=C2C1=O (stereo unspecified),6.4,13.0,-0.5,0.2,7.4,6.2,.,.,
Nc1c(S(=O)(=O)c2cccs2)c2nc3ccccc3nc2n1CCc1ccccc1,-22.4,74.0,.,1.1,.,.,.,.,
O=[N+]([O-])c1ccc(C=Nc2cccc3ccccc23)s1,-27.8,28.7,50.2*,-0.1,-4.6,-1.9,6.2,-1.4,
O=C(COc1ccc(CNC[C@H]2O[C@@H](n3ccc(=O)[nH]c3=O)[C@H](O)[C@@H]2O)cc1)Nc1nccs1,.,.,5.2,.,0.4,.,.,.,
Cn1ccc2c(-c3ccc(C(F)(F)F)cc3)cc3c(c21)C1CCC3C1 (stereo unspecified),.,.,34.5*,.,0.2,.,56.0*,47.0*,
Cc1ccc(NC2c3ccccc3C(=O)N2c2cccnc2)cc1 (stereo unspecified),-1.7,-1.5,12.3,-2.4,-0.4,12.1,.,.,
COc1cccc(CN2CCC2(C)C(=O)Nc2ccc(Cl)c(Cl)c2)c1F (stereo unspecified),.,.,-2.1,.,-2.6,4.6,.,.,
SMILES,Rv3671c inh,Mtb betalactam,Mtb FBA inh,Mtb UGM inh,FadD28 binding,GDH-TPI counter-1,Mtb FBA inh conf,GDH-TPI counter-2,others
Cc1cc(=O)n2cccc(O)c2n1,-5.1,-1.9,74.8*,-0.3,0.8,5.7,+,+,
Cc1ccc(NCc2ccc(Cl)nc2)c(NCc2ccc(Cl)nc2)c1,-3.3,-6.7,27.8*,3.8,-2.9,3.5,-5.4,-6.5,
O=C(O)c1cccc2sc3cc(Cl)ccc3c(=O)c12,-3.5,-12.0,63.1*,-1.4,-3.7,13.0,156.6*,126.1*,
NC(=O)c1cnn2c(C(F)(F)F)cc(-c3ccccc3)nc12,4.9,-11.6,3.0,-2.9,0.6,9.4,.,.,
CS(=O)(=O)NN1C(=O)c2ccccc2NC1c1cccc(O)c1 (stereo unspecified),-4.8,-8.3,40.9*,-0.4,-0.7,8.3,111.9*,81.0*,
CSc1nc2nc(C)cc(-c3ccccc3)n2n1,-1.6,-17.4,24.5,6.5,-1.3,9.2,.,.,
O=C(Cn1cnc2c(OCc3ccccc3)ncnc21)NCc1ccccn1,-1.1,-6.1,0.3,.,-1.3,10.4,.,.,
CN(C)c1nc(-c2cccs2)cc(C(F)(F)F)c1C#N,-12.7,8.0,34.5*,0.8,-4.2,17.2,-0.4,-4.2,
COc1ccc(CC(=O)NCC2CCCCC2)cc1OC,-1.1,-8.0,27.8*,0.4,0.0,8.0,-7.6,-8.8,
O=C(NCc1cccnc1)c1ccccc1Br,-3.8,-8.7,4.8,-0.1,0.2,-0.7,.,.,
Cc1cc(C(=O)N/N=C/c2cccnc2)n[nH]1,0.9,-10.4,1.2,2.9,-3.9,-4.6,.,.,
CN(Cc1ccc(F)cc1)C(=O)CNC(=O)c1cccs1,-9.1,1.8,63.9*,-0.8,-2.4,3.5,0.9,-5.4,
Cc1cc(O)c(C(C)C)cc1NC(=S)Nc1cc(C(C)C)c(O)cc1C,.,.,2.9,.,-2.0,2.6,.,.,
COc1ccc(-c2cc3nc(-c4ccccc4)cc(N4CCN(C(=O)c5ccccc5)CC4)n3n2)cc1,.,.,2.9,.,-3.3,9.0,.,.,
CCCc1cc(=O)n2c([nH]c3ccccc32)c1C#N,2.6,-4.8,54.1*,0.8,-1.5,-0.2,+,195.3*,
Cn1c(-c2cccs2)nc2ccccc21,8.3,-5.2,59.4*,-0.9,2.0,-4.4,11.1,-4.1,GDH-TPI dose=2.6*
N#Cc1c(NC(=O)/C=C/C(=O)O)sc2c1CCN(Cc1ccccc1)C2,-6.9,3.9,13.3,-1.7,-0.1,15.2,.,.,
CC1(Cc2ccc(OC(F)(F)F)cc2)C(=O)Nc2c(Cl)ccc(Cl)c21 (stereo unspecified),.,.,-3.7,.,-4.0,6.2,.,.,

# Assay outcomes as filed in PubChem.
